# Data published in PubChem BioAssay AID504707 (The Scripps Research Institute Molecular Screening Center, 2011).
# The campaign covered roughly 340,000 compounds. About 280 (0.082%) were called active.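 Rule for the calls: active = percent activation above the mean of all tested compounds plus 3 SD (cut at about 19% in these data); inactive = the rest.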 Only a selection was taken, and actives are over-represented in it overall.
# Molecular target: cAMP-dependent protein kinase type I-alpha regulatory subunit (Bos taurus) + cAMP-dependent protein kinase catalytic subunit beta (Mus musculus) (UniProt P00514+P68181)
# Assay: activators of PKA-R1A holoenzyme, primary screen, biochemical, fluorescence polarization, Cy5-IP20, bovine R1A, mouse PKAc (AID 504707);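 note: higher means more PKAc released from R1A so a rise in polarization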
# Details: PKA-R1A dissociation, at 11.4 µM, stronger effect = higher value, scaled: DMSO 0%, 113 µM cGMP 100%
row,Structure (SMILES),activation
1,CC(C)CC1C(=O)N(Cc2cn(Cc3ccco3)nn2)CCS(=O)(=O)N1Cc1ccc(-c2ccc(Cl)c(Cl)c2)cc1 (centres undefined),-7.28% (inactive)
2,C[C@@H]1CN([C@H](C)CO)S(=O)(=O)c2ccc(C#CC3CCCCC3)cc2O[C@H]1CN(C)C(=O)Cc1ccncc1,-5.17% (inactive)
3,C[C@H]1CN([C@@H](C)CO)C(=O)CCCn2cc(nn2)CO[C@@H]1CN(C)C(=O)Nc1ccccc1,-15.3% (inactive)
4,C[C@H]1CN([C@@H](C)CO)C(=O)CCCn2cc(nn2)CO[C@@H]1CN(C)S(=O)(=O)c1ccccc1C#N,-3.32% (inactive)
5,Cc1ccccc1NC(=O)Cc1nc(COC(=O)CNC(=O)c2ccc(Cl)cc2Cl)cs1,4.88% (inactive)
6,Cc1cccc(C(=O)OCC(=O)Nc2sccc2C(N)=O)c1C,3.56% (inactive)
7,Cc1ccccc1OS(=O)(=O)c1cccc([N+](=O)[O-])c1,15.6% (inactive)
8,CCC(C)C1(C2CCCC2)NC(=O)NC1=O (centres undefined),-4.54% (inactive)
9,CC(C)CCC(=O)Nc1cc(S(=O)(=O)N2CCOCC2)ccc1N1CCCC1,-1.93% (inactive)
10,C[C@@H]1CN([C@@H](C)CO)S(=O)(=O)c2ccc(-c3ccc(C(=O)N(C)C)cc3)cc2O[C@@H]1CN(C)Cc1ccccc1C(=O)O,-3.75% (inactive)
11,CC(=O)Nc1ccc(C=CC(=O)c2ccc([N+](=O)[O-])cc2)cc1,4.15% (inactive)
12,COc1ccc(C(=O)Nc2ccc(-n3nncc3C(C)(C)C)cc2)cc1,-6.01% (inactive)
13,CCCc1ccc(S(=O)(=O)N2CCN(C(=O)c3cc(C)on3)CC2)cc1,8.59% (inactive)
14,COc1cccc(NC(=O)CN(C)C(=O)c2cc(Cl)nc3ccccc23)c1,9.02% (inactive)
15,COC(=O)[C@H]1Cc2cnoc2C[C@]1(C)C(=O)O,4.79% (inactive)
16,CCOC(=O)c1cnn2c(SC)ncnc12,1.57% (inactive)
17,COc1ccccc1N1CC(C(=O)Nc2nnc(SCC(=O)NCC3CCCO3)s2)CC1=O (centres undefined),0.23% (inactive)
18,Cc1cccc(C(=O)C(O)(c2ccccc2)C2CCCCC2=O)c1 (centres undefined),-0.27% (inactive)
19,C[C@H](CO)N1C[C@H](C)[C@@H](CN(C)S(=O)(=O)c2ccc(Oc3ccccc3)cc2)OCc2cn(nn2)CCCC1=O,1.58% (inactive)
20,Cc1ccn(C(CC(=O)c2ccc(Br)cc2)C(=O)O)n1 (centres undefined),-7.77% (inactive)
21,C[C@@H]1CN([C@H](C)CO)C(=O)CCCn2cc(nn2)CO[C@H]1CN(C)S(=O)(=O)c1ccc(Oc2ccccc2)nc1,-8.71% (inactive)
22,Cc1cccn2c(=O)c3cc(C(=O)NCCN4CCOCC4)c(=N)n(Cc4cccnc4)c3nc12,5.89% (inactive)
23,O=C(NCc1nnnn1-c1ccc(Cl)cc1)c1ccc2c(c1)OCO2,4.42% (inactive)
24,CCCn1c(N)c(C(=O)CSc2nnc(Cc3cccs3)n2C2CC2)c(=O)[nH]c1=O,9.54% (inactive)
